Experiment [1] concerns the target T1, Ephrin type-A receptor 3 (Homo sapiens) (UniProt P29320).
T1 sequence (whole entry): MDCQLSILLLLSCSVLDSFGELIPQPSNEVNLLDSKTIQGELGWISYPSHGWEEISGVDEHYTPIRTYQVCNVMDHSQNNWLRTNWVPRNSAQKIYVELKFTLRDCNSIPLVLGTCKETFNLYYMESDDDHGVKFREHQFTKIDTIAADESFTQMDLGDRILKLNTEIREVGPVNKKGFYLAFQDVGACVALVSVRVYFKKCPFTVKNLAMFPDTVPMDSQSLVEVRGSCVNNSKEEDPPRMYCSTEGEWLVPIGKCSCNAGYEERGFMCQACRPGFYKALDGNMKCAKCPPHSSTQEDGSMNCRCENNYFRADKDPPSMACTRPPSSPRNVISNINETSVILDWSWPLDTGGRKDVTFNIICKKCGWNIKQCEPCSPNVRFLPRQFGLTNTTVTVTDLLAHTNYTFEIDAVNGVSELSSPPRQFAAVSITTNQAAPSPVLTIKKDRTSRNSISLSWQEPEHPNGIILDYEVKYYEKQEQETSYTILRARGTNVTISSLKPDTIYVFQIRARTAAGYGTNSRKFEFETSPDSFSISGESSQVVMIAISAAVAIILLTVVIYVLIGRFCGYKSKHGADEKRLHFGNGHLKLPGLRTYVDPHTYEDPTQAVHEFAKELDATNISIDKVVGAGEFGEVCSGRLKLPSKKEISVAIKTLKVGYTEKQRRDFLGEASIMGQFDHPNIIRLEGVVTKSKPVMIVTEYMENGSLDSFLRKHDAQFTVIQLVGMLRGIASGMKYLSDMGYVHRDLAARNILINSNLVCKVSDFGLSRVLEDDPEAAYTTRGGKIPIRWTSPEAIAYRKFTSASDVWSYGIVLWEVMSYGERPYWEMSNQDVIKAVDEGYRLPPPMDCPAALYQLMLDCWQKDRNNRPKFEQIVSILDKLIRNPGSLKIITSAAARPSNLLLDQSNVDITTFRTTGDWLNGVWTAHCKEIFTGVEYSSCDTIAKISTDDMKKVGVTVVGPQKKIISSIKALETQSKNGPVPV
Particulars: at 10 µM.

Experiment [2] deals with Ephrin type-A receptor 4 (Homo sapiens) (UniProt P54764). The following applies: at 1 µM.
Ephrin type-A receptor 4 (Homo sapiens), sequence (P54764 whole entry): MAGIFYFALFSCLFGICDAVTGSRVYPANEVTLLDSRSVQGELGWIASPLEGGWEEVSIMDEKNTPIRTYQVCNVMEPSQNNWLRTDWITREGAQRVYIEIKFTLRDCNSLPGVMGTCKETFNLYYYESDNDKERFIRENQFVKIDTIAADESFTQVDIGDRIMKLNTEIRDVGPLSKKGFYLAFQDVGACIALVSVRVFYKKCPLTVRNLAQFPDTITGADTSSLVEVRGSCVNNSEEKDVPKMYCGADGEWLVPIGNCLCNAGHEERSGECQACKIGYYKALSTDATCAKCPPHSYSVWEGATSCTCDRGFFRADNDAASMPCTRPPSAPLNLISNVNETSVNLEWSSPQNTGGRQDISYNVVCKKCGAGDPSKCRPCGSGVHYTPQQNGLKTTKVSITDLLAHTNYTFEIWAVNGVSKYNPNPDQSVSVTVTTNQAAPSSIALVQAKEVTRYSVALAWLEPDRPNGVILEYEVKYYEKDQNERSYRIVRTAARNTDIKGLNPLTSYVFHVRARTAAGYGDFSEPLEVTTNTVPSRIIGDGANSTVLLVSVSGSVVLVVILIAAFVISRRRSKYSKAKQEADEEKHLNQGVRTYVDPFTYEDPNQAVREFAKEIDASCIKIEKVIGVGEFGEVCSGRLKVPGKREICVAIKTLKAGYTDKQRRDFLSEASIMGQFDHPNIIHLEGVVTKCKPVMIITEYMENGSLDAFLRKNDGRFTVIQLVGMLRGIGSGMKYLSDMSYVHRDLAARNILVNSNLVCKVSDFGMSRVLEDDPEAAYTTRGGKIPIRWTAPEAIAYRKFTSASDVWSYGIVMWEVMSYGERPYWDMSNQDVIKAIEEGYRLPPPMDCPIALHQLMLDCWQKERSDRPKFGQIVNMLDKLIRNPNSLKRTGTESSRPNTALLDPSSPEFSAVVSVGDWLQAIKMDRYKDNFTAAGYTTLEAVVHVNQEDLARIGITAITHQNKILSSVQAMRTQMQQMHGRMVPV
Experiment [3] shares this target. Particulars: at 10 µM.
In experiment [4] the target is Ephrin type-A receptor 5 (Homo sapiens) (UniProt P54756). Particulars: at 1 µM.
Ephrin type-A receptor 5 (Homo sapiens), sequence (P54756 whole entry): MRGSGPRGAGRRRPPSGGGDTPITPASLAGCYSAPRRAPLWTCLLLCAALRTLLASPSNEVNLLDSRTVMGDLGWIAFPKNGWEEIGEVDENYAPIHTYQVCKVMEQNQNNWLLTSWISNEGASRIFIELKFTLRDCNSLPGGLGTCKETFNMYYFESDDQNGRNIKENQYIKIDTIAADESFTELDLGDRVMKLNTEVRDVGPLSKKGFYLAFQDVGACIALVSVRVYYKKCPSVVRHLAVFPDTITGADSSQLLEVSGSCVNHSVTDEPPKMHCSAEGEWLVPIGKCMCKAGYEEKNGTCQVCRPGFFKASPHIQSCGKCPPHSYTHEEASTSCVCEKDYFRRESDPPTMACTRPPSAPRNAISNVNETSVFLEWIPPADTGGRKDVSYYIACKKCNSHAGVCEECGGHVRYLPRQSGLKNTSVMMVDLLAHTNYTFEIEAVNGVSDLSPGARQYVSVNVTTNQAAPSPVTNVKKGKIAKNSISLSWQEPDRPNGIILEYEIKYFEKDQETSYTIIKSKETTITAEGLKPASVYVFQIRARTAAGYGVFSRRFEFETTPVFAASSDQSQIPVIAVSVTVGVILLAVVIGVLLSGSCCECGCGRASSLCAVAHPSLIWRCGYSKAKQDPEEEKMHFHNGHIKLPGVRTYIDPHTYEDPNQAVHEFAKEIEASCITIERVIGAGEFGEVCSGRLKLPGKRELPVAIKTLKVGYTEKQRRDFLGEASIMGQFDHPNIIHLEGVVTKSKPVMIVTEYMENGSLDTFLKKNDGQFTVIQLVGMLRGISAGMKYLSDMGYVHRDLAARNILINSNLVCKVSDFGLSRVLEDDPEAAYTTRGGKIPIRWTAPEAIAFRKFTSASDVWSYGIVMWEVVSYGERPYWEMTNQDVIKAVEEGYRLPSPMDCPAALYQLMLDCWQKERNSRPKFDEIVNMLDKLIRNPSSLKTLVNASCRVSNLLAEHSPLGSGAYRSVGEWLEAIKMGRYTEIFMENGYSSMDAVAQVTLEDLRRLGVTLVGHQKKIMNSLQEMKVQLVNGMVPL
Experiment [5] shares this target. The following applies: at 10 µM.
Experiment [6] has as its target Ephrin type-A receptor 7 (Homo sapiens) (UniProt Q15375). The following applies: at 1 µM.
The target is the same in experiment [7]. The following applies: at 10 µM.
Experiment [8] has as its target T2, Ephrin type-A receptor 8 (Homo sapiens) (UniProt P29322).
T2 sequence (whole entry): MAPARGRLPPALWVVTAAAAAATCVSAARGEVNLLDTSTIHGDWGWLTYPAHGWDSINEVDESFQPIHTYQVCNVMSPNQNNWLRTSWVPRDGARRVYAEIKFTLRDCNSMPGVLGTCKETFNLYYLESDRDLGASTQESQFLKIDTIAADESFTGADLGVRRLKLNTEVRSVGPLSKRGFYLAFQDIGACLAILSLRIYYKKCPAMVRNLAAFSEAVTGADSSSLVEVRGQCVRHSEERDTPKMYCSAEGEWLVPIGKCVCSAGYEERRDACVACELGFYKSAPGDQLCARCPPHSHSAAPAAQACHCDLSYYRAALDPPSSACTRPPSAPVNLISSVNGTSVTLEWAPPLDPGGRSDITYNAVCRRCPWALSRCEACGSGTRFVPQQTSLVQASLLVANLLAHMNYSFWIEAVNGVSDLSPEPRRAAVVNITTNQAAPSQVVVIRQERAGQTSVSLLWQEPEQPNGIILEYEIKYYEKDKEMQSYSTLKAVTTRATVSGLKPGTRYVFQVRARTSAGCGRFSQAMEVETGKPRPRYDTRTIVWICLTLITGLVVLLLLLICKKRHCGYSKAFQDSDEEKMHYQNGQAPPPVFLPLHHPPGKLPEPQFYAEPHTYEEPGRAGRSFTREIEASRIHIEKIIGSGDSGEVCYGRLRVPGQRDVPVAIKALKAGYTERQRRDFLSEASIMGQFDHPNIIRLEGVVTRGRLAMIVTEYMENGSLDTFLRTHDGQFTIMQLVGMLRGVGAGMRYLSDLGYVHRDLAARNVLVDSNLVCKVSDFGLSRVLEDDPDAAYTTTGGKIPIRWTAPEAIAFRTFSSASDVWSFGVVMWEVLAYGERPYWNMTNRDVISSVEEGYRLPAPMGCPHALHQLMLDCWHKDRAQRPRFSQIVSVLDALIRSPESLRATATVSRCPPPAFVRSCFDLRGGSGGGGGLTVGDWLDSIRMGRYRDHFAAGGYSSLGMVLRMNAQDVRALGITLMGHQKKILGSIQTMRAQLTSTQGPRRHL
Particulars: at 1 µM.

For experiment [9], the target named is T2, Ephrin type-A receptor 8 (Homo sapiens). The following applies: at 10 µM.
Experiment [10] deals with T3, Ephrin type-B receptor 1 (Homo sapiens) (UniProt P54762).
T3 sequence (whole entry): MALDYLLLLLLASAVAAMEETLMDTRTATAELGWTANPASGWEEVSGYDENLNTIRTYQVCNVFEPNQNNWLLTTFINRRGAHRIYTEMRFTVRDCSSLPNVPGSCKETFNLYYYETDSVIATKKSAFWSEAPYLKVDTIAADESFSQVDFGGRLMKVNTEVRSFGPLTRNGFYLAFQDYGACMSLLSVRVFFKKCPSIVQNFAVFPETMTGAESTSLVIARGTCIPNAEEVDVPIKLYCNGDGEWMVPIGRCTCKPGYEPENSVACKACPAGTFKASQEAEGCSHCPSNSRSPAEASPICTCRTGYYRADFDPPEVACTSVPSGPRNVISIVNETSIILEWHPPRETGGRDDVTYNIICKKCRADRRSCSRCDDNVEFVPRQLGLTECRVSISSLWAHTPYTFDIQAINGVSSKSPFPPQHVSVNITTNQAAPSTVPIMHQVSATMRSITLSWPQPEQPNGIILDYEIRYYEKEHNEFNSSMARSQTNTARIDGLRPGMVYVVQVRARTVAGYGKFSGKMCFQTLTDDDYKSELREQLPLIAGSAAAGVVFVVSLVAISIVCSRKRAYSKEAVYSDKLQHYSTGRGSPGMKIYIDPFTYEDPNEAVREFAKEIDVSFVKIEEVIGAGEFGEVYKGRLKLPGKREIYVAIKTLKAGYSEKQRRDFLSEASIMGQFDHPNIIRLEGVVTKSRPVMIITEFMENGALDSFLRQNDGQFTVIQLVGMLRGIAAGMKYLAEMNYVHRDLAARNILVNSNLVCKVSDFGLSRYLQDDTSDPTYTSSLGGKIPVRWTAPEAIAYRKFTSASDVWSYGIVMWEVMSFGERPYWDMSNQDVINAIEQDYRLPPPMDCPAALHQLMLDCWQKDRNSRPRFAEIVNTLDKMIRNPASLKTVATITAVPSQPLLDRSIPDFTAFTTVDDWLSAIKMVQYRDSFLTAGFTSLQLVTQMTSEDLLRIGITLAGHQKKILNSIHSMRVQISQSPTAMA
The following applies: at 1 µM.

Experiment [11] addresses T3, Ephrin type-B receptor 1 (Homo sapiens). The following applies: at 10 µM.
For experiment [12], the target named is T4, Ephrin type-B receptor 2 (Homo sapiens) (UniProt P29323).
T4 sequence (whole entry): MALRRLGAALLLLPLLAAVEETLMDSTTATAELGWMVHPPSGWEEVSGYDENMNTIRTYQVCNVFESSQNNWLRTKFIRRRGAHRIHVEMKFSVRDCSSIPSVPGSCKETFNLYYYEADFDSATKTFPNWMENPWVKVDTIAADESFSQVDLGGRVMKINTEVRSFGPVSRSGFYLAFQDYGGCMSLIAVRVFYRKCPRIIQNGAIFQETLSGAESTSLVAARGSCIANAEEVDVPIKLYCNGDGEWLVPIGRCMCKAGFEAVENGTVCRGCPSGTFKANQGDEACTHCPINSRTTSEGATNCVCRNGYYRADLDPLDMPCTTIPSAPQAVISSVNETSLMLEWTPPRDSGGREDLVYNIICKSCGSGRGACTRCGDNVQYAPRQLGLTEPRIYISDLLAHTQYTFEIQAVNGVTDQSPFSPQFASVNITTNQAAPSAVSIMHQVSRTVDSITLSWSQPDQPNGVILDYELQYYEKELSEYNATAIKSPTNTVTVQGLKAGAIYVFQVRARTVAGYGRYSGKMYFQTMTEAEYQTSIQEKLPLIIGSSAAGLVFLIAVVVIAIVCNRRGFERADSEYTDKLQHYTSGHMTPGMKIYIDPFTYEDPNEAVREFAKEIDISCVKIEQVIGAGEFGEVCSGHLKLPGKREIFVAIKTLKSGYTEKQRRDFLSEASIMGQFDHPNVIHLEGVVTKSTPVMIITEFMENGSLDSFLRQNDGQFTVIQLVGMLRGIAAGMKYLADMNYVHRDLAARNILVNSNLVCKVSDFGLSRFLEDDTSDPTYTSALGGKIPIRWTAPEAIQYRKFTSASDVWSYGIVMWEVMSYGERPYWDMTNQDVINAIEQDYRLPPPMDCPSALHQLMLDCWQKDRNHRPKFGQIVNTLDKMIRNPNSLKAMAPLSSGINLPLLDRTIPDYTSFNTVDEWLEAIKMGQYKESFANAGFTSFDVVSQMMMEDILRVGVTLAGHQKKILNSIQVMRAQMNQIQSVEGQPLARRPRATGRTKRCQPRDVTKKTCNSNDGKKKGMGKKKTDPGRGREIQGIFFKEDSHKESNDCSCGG
The following applies: at 1 µM.

Experiment [13] has as its target T4, Ephrin type-B receptor 2 (Homo sapiens). Particulars: at 10 µM.
Experiment [14] concerns the target Receptor tyrosine-protein kinase erbB-4 (Homo sapiens) (UniProt Q15303). Particulars: at 10 µM.
The target in experiment [15] is Focal adhesion kinase 1 (Homo sapiens) (UniProt Q05397). The following applies: at 1 µM.

Ephrin type-A receptor 7 (Homo sapiens), sequence (Q15375 28-998 limits assumed): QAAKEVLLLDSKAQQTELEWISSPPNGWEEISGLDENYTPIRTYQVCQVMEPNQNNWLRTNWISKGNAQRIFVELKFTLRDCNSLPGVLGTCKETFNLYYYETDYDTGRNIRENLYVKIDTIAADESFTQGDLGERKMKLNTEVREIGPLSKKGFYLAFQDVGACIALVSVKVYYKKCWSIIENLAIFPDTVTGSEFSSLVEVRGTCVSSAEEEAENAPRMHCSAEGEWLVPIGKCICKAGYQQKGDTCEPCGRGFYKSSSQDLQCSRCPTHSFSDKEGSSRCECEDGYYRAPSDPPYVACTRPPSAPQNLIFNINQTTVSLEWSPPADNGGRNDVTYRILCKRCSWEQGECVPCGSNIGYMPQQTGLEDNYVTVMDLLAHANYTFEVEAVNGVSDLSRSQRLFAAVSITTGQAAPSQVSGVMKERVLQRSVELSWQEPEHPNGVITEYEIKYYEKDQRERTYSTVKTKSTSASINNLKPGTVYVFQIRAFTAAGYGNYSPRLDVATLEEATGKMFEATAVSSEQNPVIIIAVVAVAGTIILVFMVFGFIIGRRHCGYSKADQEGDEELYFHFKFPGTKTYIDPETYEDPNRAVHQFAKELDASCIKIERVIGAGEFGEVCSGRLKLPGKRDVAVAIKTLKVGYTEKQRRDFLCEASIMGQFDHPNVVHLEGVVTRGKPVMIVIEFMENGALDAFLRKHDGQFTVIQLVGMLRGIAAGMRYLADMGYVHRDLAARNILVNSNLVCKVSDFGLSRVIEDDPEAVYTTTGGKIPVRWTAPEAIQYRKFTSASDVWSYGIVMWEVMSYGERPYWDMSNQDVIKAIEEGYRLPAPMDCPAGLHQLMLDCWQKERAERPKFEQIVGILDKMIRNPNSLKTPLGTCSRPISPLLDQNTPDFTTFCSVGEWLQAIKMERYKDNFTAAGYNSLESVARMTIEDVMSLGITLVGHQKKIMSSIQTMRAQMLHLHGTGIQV
Receptor tyrosine-protein kinase erbB-4 (Homo sapiens), sequence (Q15303 whole entry): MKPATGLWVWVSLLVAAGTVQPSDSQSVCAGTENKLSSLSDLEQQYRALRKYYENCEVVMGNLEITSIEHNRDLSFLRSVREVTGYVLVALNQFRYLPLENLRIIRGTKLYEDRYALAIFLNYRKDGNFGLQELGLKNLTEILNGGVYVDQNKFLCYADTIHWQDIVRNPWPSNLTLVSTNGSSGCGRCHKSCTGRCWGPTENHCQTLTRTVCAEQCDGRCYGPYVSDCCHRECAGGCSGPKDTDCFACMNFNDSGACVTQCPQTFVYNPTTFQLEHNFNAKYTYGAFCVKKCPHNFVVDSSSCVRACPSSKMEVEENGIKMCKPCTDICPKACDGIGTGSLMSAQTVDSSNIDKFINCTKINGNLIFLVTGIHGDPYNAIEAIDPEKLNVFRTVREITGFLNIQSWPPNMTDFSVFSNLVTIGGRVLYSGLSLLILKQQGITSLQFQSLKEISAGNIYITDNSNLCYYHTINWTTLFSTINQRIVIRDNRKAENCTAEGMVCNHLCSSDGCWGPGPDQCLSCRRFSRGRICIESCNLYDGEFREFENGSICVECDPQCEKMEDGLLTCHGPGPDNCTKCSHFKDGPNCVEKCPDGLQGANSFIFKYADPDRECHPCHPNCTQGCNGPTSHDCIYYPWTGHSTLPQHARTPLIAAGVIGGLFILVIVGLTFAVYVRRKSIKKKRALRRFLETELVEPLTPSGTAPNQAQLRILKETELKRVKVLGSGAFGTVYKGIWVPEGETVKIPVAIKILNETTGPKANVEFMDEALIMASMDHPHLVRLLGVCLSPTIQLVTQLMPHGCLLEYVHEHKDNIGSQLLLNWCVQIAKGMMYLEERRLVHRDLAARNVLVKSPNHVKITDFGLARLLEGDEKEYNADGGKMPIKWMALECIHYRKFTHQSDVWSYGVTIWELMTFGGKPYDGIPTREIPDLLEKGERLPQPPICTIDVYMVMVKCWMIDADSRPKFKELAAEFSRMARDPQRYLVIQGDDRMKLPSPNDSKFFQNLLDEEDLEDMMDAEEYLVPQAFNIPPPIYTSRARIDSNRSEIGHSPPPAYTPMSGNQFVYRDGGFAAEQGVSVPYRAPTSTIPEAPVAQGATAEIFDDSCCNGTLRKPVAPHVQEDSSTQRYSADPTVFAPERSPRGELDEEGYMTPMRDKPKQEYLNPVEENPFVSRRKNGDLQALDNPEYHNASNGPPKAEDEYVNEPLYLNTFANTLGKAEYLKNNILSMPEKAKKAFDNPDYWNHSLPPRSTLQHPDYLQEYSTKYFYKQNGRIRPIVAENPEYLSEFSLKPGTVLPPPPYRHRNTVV

For `COc1cc2nccc(Oc3ccc(NC(=O)Nc4cc(C)on4)c(Cl)c3)c2cc1OC`, the residual activity in experiment [1] came out at 0%; in experiment [2], 26%; in experiment [3], 3%; in experiment [4] it was 2%; in [5], 7%; in [6] it was 6%. Further, the residual activity is 1% in experiment [7]; 1% in [8]; 1% in experiment [9]; 1% in experiment [10]; -1% in [11]; -2% in [12]. The residual activity is -1% in [13], 75% in experiment [14] and 96% in [15].

The values above are taken from ChEMBL document CHEMBL2218924, “A broad activity screen in support of a chemogenomic map for kinase signalling research and drug discovery” (Biochem J, 2013).
